Results published in PubChem BioAssay (NCI).
This is part of a sample that, as a whole, favours compounds with a hit. Of some 79,000 tested, about 15% had one in any assay. A number with no mark means an inactive call. The source made the active and inactive calls. No stated cut-off is given here; in the data, active means growth inhibition above about 70%; inactive means the rest.

Columns and labels:
[1] = NCI Yeast Anticancer Drug Screen. Data for the rad50 strain (AID 155);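 further: 0% = growth of vehicle-only cultures of the same strain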; conditions: S. cerevisiae rad50 strain growth inhibition, active compounds read high
Outline: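 Readout: growth inhibition relative to vehicle-treated cultures. Compound exposure was carried out in a genetically defined yeast strain deficient in DNA damage repair.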

[2] = NCI Yeast Anticancer Drug Screen. Data for the mec2-1 strain (AID 157); conditions: S. cerevisiae mec2-1 strain, active compounds read high
Outline: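 Strain: mec2-1 (DNA repair/cell cycle alteration). Compound exposure, then growth measured; inhibition expressed relative to vehicle.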

[3] = NCI Yeast Anticancer Drug Screen. Data for the sgs1 mgt1 strain (AID 161);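 further: 0% = growth of cultures given vehicle only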; conditions: S. cerevisiae sgs1 mgt1 strain, active compounds read high
Outline: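 Read-out: growth inhibition vs vehicle controls. Cells: mutant yeast strain deficient in DNA damage repair.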

[4] = NCI Yeast Anticancer Drug Screen. Data for the cln2 rad14 strain (AID 165);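 further: 0% = growth equal to vehicle treated cultures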; conditions: S. cerevisiae cln2 rad14 strain, active compounds read high
Outline: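 Compounds are applied to the cln2 rad14 yeast strain, and growth is then compared with that of vehicle-treated cultures to give inhibition.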

[5] = NCI Yeast Anticancer Drug Screen. Data for the bub3 strain (AID 167); conditions: S. cerevisiae bub3 mutant strain, active compounds read high
Outline: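 Readout: yeast growth inhibition, expressed relative to vehicle-only wells. The test organism is a mutant strain from a panel with lesions in DNA repair or checkpoint genes.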

[6] = NCI Yeast Anticancer Drug Screen. Data for the mlh1 rad18 strain (AID 175); conditions: S. cerevisiae mlh1 rad18 strain growth inhibition, active compounds read high
Outline: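 Read-out is yeast growth inhibition, calculated against vehicle-only controls. The compound was applied to a strain engineered with DNA damage repair alterations.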

[7] = NCI Yeast Anticancer Drug Screen. Data for the wt2 strain (AID 169);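 further: 0% = growth of vehicle-treated yeast cultures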; conditions: S. cerevisiae wt2 strain growth inhibition, active compounds read high
Outline: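 This strain belongs to a panel of yeast strains with defined genetic alterations in DNA damage repair or cell cycle control. Compounds are applied, and growth inhibition is measured against vehicle-treated cultures.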

[8] = NCI Yeast Anticancer Drug Screen. Data for the rad50EPP+ strain (AID 151);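 further: 0% = growth of vehicle-treated control cultures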; conditions: S. cerevisiae rad50 mutant strain, active compounds read high
Outline: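 Compounds were applied to the rad50EPP+ yeast strain, which bears a defined DNA repair alteration, and growth inhibition was determined relative to vehicle-treated cultures.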

[9] = NCI Yeast Anticancer Drug Screen. Data for the mgt1 strain (AID 153); conditions: S. cerevisiae mgt1 mutant growth inhibition, active compounds read high
Outline: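 Strain: mgt1 yeast, one of a set carrying defined DNA damage repair or cell cycle control alterations. Compound-treated growth compared with vehicle.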

[10] = NCI Yeast Anticancer Drug Screen. Data for the rad14 strain (AID 159);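 further: 0% = growth of vehicle-treated control cultures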; conditions: S. cerevisiae rad14 strain growth inhibition, active compounds read high
Outline: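 Growth inhibition vs vehicle controls; genetically altered yeast strain (DNA damage repair defect) treated with test compounds.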

[11] = NCI Yeast Anticancer Drug Screen. Data for the CLN2oe strain (AID 163);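 further: 0% = growth of vehicle-only control cultures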; conditions: S. cerevisiae CLN2oe strain, active compounds read high
Outline: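 Growth of a genetically modified yeast strain is measured after compound exposure and compared with cultures given vehicle alone.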

[12] = NCI Yeast Anticancer Drug Screen. Data for the mlh1 strain (AID 171);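 further: 0% = growth of vehicle-treated control cultures of the same strain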; conditions: S. cerevisiae mlh1 strain growth inhibition, active compounds read high
Outline: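 Growth of the mutant yeast strain after compound exposure, expressed as inhibition relative to vehicle-only controls.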

[13] = NCI Yeast Anticancer Drug Screen. Data for the sgs1 strain (AID 173);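 further: 0% = growth of vehicle-only control cultures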; conditions: S. cerevisiae sgs1 mutant, active compounds read high
Outline: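 Growth of a yeast strain bearing a defined genetic alteration is measured after compound treatment. Inhibition is expressed relative to vehicle-only controls.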

[14] = NCI Yeast Anticancer Drug Screen. Data for the rad18 strain (AID 177); conditions: S. cerevisiae rad18 mutant growth inhibition, active compounds read high
Outline: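 Growth of the mutant yeast strain after compound exposure, normalised to vehicle-only cultures.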

[15] = at 5.0 µM (retest, dose inferred, filed as 0.5)
[16] = at 50.0 µM (retest, dose inferred, filed as 5.0)

Cc1ccc(P(c2ccc(C)cc2)c2ccc(C)cc2)cc1
growth inhibition ([1]; at 1.2 µM): 16% | growth inhibition ([1]; at 3.7 µM): 26% | growth inhibition [1, 15]: 57% | growth inhibition ([1]; at 11.0 µM): 25% | growth inhibition ([1]; at 33.0 µM): 33% | growth inhibition [1, 16]: 96% (active) | growth inhibition ([1]; at 50.0 µM): 37.7% | growth inhibition ([1]; at 100.0 µM): 36% | growth inhibition ([2]; at 1.2 µM): -3% | growth inhibition ([2]; at 3.7 µM): -2% | growth inhibition [2, 15]: 58% | growth inhibition ([2]; at 11.0 µM): 2% | growth inhibition ([2]; at 33.0 µM): 24% | growth inhibition [2, 16]: 98% (active) | growth inhibition ([2]; at 50.0 µM): 9.9% | growth inhibition ([2]; at 100.0 µM): 32% | growth inhibition [3, 15]: 7% | growth inhibition [3, 16]: 43% | growth inhibition ([3]; at 50.0 µM): 39.2% | growth inhibition [4, 15]: 69% | growth inhibition [4, 16]: 44% | growth inhibition ([4]; at 50.0 µM): 35.9% | growth inhibition ([5]; at 1.2 µM): 20% | growth inhibition ([5]; at 3.7 µM): 43% | growth inhibition [5, 15]: 43% | growth inhibition ([5]; at 11.0 µM): 57% | growth inhibition ([5]; at 33.0 µM): 78% (active) | growth inhibition [5, 16]: 88% (active) | growth inhibition ([5]; at 50.0 µM): 75.8% (active) | growth inhibition ([5]; at 100.0 µM): 75% (active) | growth inhibition [6, 15]: 49% | growth inhibition [6, 16]: 97% (active) | growth inhibition ([6]; at 50.0 µM): 26.4%

c1ccc2c(NCCCCCCNc3c4ccccc4nc4ccccc34)c3ccccc3nc2c1
growth inhibition [1, 15]: 68% | growth inhibition [1, 16]: 89% (active) | growth inhibition ([1]; at 50.0 µM): 75.4% (active) | growth inhibition [2, 15]: 43% | growth inhibition [2, 16]: 80% (active) | growth inhibition ([2]; at 50.0 µM): 73.5% (active) | growth inhibition [3, 15]: 54% | growth inhibition [3, 16]: 83% (active) | growth inhibition ([3]; at 50.0 µM): 61.5% | growth inhibition [4, 15]: 20% | growth inhibition [4, 16]: 57% | growth inhibition ([4]; at 50.0 µM): 8.4% | growth inhibition [5, 15]: 56% | growth inhibition [5, 16]: 88% (active) | growth inhibition ([5]; at 50.0 µM): 73.1% (active) | growth inhibition [6, 15]: 61% | growth inhibition [6, 16]: 83% (active)

O=C1NC(=S)NC(=O)C1=C/C=C/c1ccccc1
growth inhibition [1, 15]: 33% | growth inhibition [1, 16]: 40% | growth inhibition ([1]; at 50.0 µM): 73% (active) | growth inhibition [2, 15]: 40% | growth inhibition [2, 16]: 32% | growth inhibition ([2]; at 50.0 µM): 46.6% | growth inhibition [3, 15]: 4% | growth inhibition [3, 16]: 89% (active) | growth inhibition ([3]; at 50.0 µM): 79.7% (active) | growth inhibition [4, 15]: 44% | growth inhibition [4, 16]: 89% (active) | growth inhibition ([4]; at 50.0 µM): 31.8% | growth inhibition [5, 15]: 26% | growth inhibition [5, 16]: 84% (active) | growth inhibition ([5]; at 50.0 µM): 73.7% (active) | growth inhibition ([7]; at 1.2 µM): -15% | growth inhibition ([7]; at 3.7 µM): -3% | growth inhibition ([7]; at 11.0 µM): 2% | growth inhibition ([7]; at 33.0 µM): 46% | growth inhibition ([7]; at 100.0 µM): 98% (active) | growth inhibition [6, 15]: 29% | growth inhibition [6, 16]: 33% | growth inhibition ([6]; at 50.0 µM): 69.7%

[Br][Ni][Br].c1ccc(CN2CCN(Cc3ccccc3)CCN(Cc3ccccc3)CCN(Cc3ccccc3)CC2)cc1
growth inhibition [1, 15]: 0% | growth inhibition [1, 16]: 82% (active) | growth inhibition ([1]; at 50.0 µM): 96.7% (active) | growth inhibition [2, 15]: 0% | growth inhibition [2, 16]: 62% | growth inhibition ([2]; at 50.0 µM): 98.3% (active) | growth inhibition [3, 15]: -2% | growth inhibition [3, 16]: 65% | growth inhibition ([3]; at 50.0 µM): 97.6% (active) | growth inhibition [4, 15]: -2% | growth inhibition [4, 16]: 78% (active) | growth inhibition ([4]; at 50.0 µM): 98.2% (active) | growth inhibition [5, 15]: 3% | growth inhibition [5, 16]: 92% (active) | growth inhibition ([5]; at 50.0 µM): 98.5% (active)

COC(=O)C1=C(C(=O)OC)C2OC1c1cc3ccccc3cc12
growth inhibition ([8]; at 1.2 µM): 34% | growth inhibition ([8]; at 3.7 µM): 57% | growth inhibition ([8]; at 11.0 µM): 79% (active) | growth inhibition ([8]; at 33.0 µM): 93% (active) | growth inhibition ([8]; at 100.0 µM): 96% (active) | growth inhibition ([9]; at 1.2 µM): 27% | growth inhibition ([9]; at 3.7 µM): 44% | growth inhibition ([9]; at 11.0 µM): 93% (active) | growth inhibition ([9]; at 33.0 µM): 99% (active) | growth inhibition ([9]; at 100.0 µM): 99% (active) | growth inhibition ([1]; at 1.2 µM): 18% | growth inhibition ([1]; at 3.7 µM): 37% | growth inhibition [1, 15]: 76% (active) | growth inhibition ([1]; at 11.0 µM): 76% (active) | growth inhibition ([1]; at 33.0 µM): 97% (active) | growth inhibition [1, 16]: 100% (active) | growth inhibition ([1]; at 50.0 µM): 99.6% (active) | growth inhibition ([1]; at 100.0 µM): 98% (active) | growth inhibition ([2]; at 1.2 µM): 59% | growth inhibition ([2]; at 3.7 µM): 58% | growth inhibition [2, 15]: 58% | growth inhibition ([2]; at 11.0 µM): 86% (active) | growth inhibition ([2]; at 33.0 µM): 99% (active) | growth inhibition [2, 16]: 100% (active) | growth inhibition ([2]; at 50.0 µM): 99.6% (active) | growth inhibition ([2]; at 100.0 µM): 99% (active) | growth inhibition ([10]; at 1.2 µM): 18% | growth inhibition ([10]; at 3.7 µM): 24% | growth inhibition ([10]; at 11.0 µM): 66% | growth inhibition ([10]; at 33.0 µM): 99% (active) | growth inhibition ([10]; at 100.0 µM): 99% (active) | growth inhibition [3, 15]: 92% (active) | growth inhibition [3, 16]: 100% (active) | growth inhibition ([3]; at 50.0 µM): 99.7% (active) | growth inhibition ([11]; at 1.2 µM): 45% | growth inhibition ([11]; at 3.7 µM): 50% | growth inhibition ([11]; at 11.0 µM): 80% (active) | growth inhibition ([11]; at 33.0 µM): 97% (active) | growth inhibition ([11]; at 100.0 µM): 99% (active) | growth inhibition [4, 15]: 16% | growth inhibition [4, 16]: 99% (active) | growth inhibition ([4]; at 50.0 µM): 99.4% (active) | growth inhibition ([5]; at 1.2 µM): 75% (active) | growth inhibition ([5]; at 3.7 µM): 87% (active) | growth inhibition [5, 15]: 64% | growth inhibition ([5]; at 11.0 µM): 89% (active) | growth inhibition ([5]; at 33.0 µM): 99% (active) | growth inhibition [5, 16]: 99% (active) | growth inhibition ([5]; at 50.0 µM): 99.4% (active) | growth inhibition ([5]; at 100.0 µM): 99% (active) | growth inhibition ([7]; at 1.2 µM): 13% | growth inhibition ([7]; at 3.7 µM): 29% | growth inhibition ([7]; at 11.0 µM): 76% (active) | growth inhibition ([7]; at 33.0 µM): 99% (active) | growth inhibition ([7]; at 100.0 µM): 99% (active) | growth inhibition ([12]; at 1.2 µM): 19% | growth inhibition ([12]; at 3.7 µM): 35% | growth inhibition ([12]; at 11.0 µM): 85% (active) | growth inhibition ([12]; at 33.0 µM): 99% (active) | growth inhibition ([12]; at 100.0 µM): 99% (active) | growth inhibition ([13]; at 1.2 µM): 24% | growth inhibition ([13]; at 3.7 µM): 45% | growth inhibition ([13]; at 11.0 µM): 89% (active) | growth inhibition ([13]; at 33.0 µM): 99% (active) | growth inhibition ([13]; at 100.0 µM): 99% (active) | growth inhibition [6, 15]: 96% (active) | growth inhibition [6, 16]: 99% (active) | growth inhibition ([6]; at 50.0 µM): 99.5% (active) | growth inhibition ([14]; at 1.2 µM): 50% | growth inhibition ([14]; at 3.7 µM): 60% | growth inhibition ([14]; at 11.0 µM): 92% (active) | growth inhibition ([14]; at 33.0 µM): 98% (active) | growth inhibition ([14]; at 100.0 µM): 99% (active)

ClC1=C(Cl)C(Cl)(Cl)SS1
growth inhibition [1, 15]: 100% (active) | growth inhibition [1, 16]: 99% (active) | growth inhibition ([1]; at 50.0 µM): 88.7% (active) | growth inhibition [2, 15]: 100% (active) | growth inhibition [2, 16]: 99% (active) | growth inhibition ([2]; at 50.0 µM): 91.5% (active) | growth inhibition [3, 15]: 100% (active) | growth inhibition [3, 16]: 99% (active) | growth inhibition ([3]; at 50.0 µM): 92.1% (active) | growth inhibition [4, 15]: 100% (active) | growth inhibition [4, 16]: 99% (active) | growth inhibition ([4]; at 50.0 µM): 91.5% (active) | growth inhibition [5, 15]: 100% (active) | growth inhibition [5, 16]: 99% (active) | growth inhibition ([5]; at 50.0 µM): 89.3% (active) | growth inhibition [6, 15]: 99% (active) | growth inhibition [6, 16]: 99% (active)
